The entries come from a sample that favours hits as a whole.
FECH inh = inhibitors of human ferrochelatase; P22830; purified FECH, Ni-mesoporphyrin absorbance 550 nm; calls only at 10 µM (by protocol); actives 3.3% (n = 20,000);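 active = enzyme reaction rate more than 3 SD below the solvent-only control wells on the same plate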;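 note: lower slope than DMSO wells means FECH inhibition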
Calls only; - = inactive; + = active, no number.

SMILES	FECH inh
Cc1ccc(CN2CCCN(Cc3ccccc3C)S2(=O)=O)cc1	-
O=S1(=O)N(Cc2ccc(Cl)cc2)CCCN1Cc1ccccc1Cl	+
c1cc(-c2nccn2CCc2cnc[nH]2)ccn1	-
Cc1ccc(C)c(CN2CCCN(Cc3ccccc3)S2(=O)=O)c1	-
CC(C)NC(=O)CN1CCCN(Cc2cccc(Cl)c2)S1(=O)=O	-

Screens (PubChem BioAssay)
